This passage reports outcome and AC50 results from PubChem BioAssay (EPA / NIEHS).

The AC50 is the midpoint of the concentration-response curve, whichever way the signal moves.

The source made the active and inactive calls. Rule for the calls: active = hit-call score of the fitted dose curve at least 0.9, where 1 is the maximum; inactive = score below 0.9.

What all share (settings): mRNA level, 48 h; actives raise or lower the signal
Read-out in assay [1]: Glutamate-cysteine ligase catalytic (GCLC), GCLC (gene 2729)
Put plainly: LTEA_HepaRG_GCLC: Life Technologies and Expression Analysis (LTEA) Assay for Glutamate-cysteine ligase catalytic (GCLC) using HepaRG (AID 2283498). An outline of the steps: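 Oxidative-stress marker GCLC is measured as mRNA change in human HepaRG liver cells after 48 h chemical treatment in 0.5% DMSO, eight concentrations from 100 uM. Activity is fitted bidirectionally against vehicle.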

Read-out in assay [2]: growth arrest and DNA damage 45 (GADD45G), GADD45G (gene 10912)
Put plainly: LTEA_HepaRG_GADD45G: Life Technologies and Expression Analysis (LTEA) Assay for growth arrest and DNA damage 45 (GADD45G) using HepaRG (AID 2283499). An outline of the steps:
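Differentiated human HepaRG cells, 48 h post-plating, exposed 48 h in serum-free induction medium to 8 half-log concentrations (top 100 uM, 0.5% DMSO) in duplicate. GADD45G mRNA measured by Fluidigm TaqMan qRT-PCR, normalized to ACTB, GAPDH, POLR2A; bidirectional fit versus DMSO.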

Read-out in assay [3]: Glutamate-cysteine ligase regulatory (GCLM), GCLM (gene 2730)
Put plainly: LTEA_HepaRG_GCLM: Life Technologies and Expression Analysis (LTEA) Assay for Glutamate-cysteine ligase regulatory (GCLM) using HepaRG (AID 2283500). Summed up:
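In this multiplexed HepaRG gene-expression assay, GCLM mRNA change after 48 h treatment (8 concentrations, max 100 uM) was scored against DMSO by bidirectional curve fitting.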

Read-out in assay [4]: Heat shock 70 kDa protein 1 (HSPA1A), gene 3303
Description: LTEA_HepaRG_HSPA1A: Life Technologies and Expression Analysis (LTEA) Assay for Heat shock 70 kDa protein 1 (HSPA1A) using HepaRG (AID 2283502). An outline of the steps:
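An oxidative-stress marker readout: HepaRG cells treated 48 h in duplicate with an eight-point series (highest 100 uM) had HSPA1A mRNA quantified by TaqMan qRT-PCR. Activity was fitted in both directions using 0.5% DMSO as baseline.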

Read-out in assay [5]: Hypoxia-inducible factor 1-alpha (Homo sapiens) (UniProt Q16665)
Description: LTEA_HepaRG_HIF1A: Life Technologies and Expression Analysis (LTEA) Assay for Hypoxia-inducible factor 1 (HIF1A) Trancription factor using HepaRG (AID 2283503). Summed up: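 Gain- or loss-of-signal HIF1A mRNA changes are fitted against a DMSO baseline. HepaRG cultures receive eight concentrations, highest 100 uM, for 48 h in serum-free induction medium with 0.5% DMSO.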

Read-out in assay [6]: 3-Hydroxy-3-Methylglutaryl-CoA Synthase 2 (HMGCS2), HMGCS2 (gene 3158)
Put plainly: LTEA_HepaRG_HMGCS2: Life Technologies and Expression Analysis (LTEA) Assay for 3-Hydroxy-3-Methylglutaryl-CoA Synthase 2 (HMGCS2) using HepaRG (AID 2283504). Summed up: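 Human HepaRG cells in serum-free induction medium were exposed in duplicate for 48 h to 8-point half-log series from 100 uM top in 0.5% DMSO. HMGCS2 mRNA measured by TaqMan qRT-PCR, normalised to ACTB, GAPDH, POLR2A; bidirectional fit versus DMSO.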

Read-out in a further assay: HGF (gene 3082)
Put plainly: LTEA_HepaRG_HGF: Life Technologies and Expression Analysis (LTEA) Assay for Hepatocyte Growth Facto (HGF) using HepaRG (AID 2283505). Summed up: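 Differentiated HepaRG cells in serum-free induction medium exposed 48 h in duplicate, 8 half-log concentrations from 100 uM in 0.5% DMSO. HGF mRNA by qRT-PCR, normalised to ACTB, GAPDH, POLR2A; bidirectional fitting.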

Read-out in assay [7]: Insulin Like Growth Factor 1 (IGF1), IGF1 (gene 3479)
Description: LTEA_HepaRG_IGF1: Life Technologies and Expression Analysis (LTEA) Assay for Insulin Like Growth Factor 1 (IGF1) using HepaRG (AID 2283506). An outline of the steps:
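Endpoint: IGF1 mRNA change by qRT-PCR, housekeeping-normalized, fitted bidirectionally relative to 0.5% DMSO vehicle. Human HepaRG cells were treated 48 h in serum-free induction medium, eight half-log concentrations topping at 100 uM.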

Read-out in assay [8]: Intercellular Adhesion Molecule 1 (ICAM1), ICAM1 (gene 3383)
Put plainly: LTEA_HepaRG_ICAM1: Life Technologies and Expression Analysis (LTEA) Assay for Intercellular Adhesion Molecule 1 (ICAM1) using HepaRG (AID 2283507). Summed up:
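Differentiated human HepaRG cells in serum-free induction medium exposed 48 h in duplicate to 8 half-log concentrations (top 100 uM, 0.5% DMSO). ICAM1 mRNA quantified by TaqMan qRT-PCR, normalized to ACTB, GAPDH and POLR2A; bidirectional fitting versus DMSO.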

Read-out in assay [9]: Insulin-like growth factor-binding protein 1 (IGFBP1), IGFBP1 (gene 3484)
Put plainly: LTEA_HepaRG_IGFBP1: Life Technologies and Expression Analysis (LTEA) Assay for Insulin-like growth factor-binding protein 1 (IGFBP1) using HepaRG (AID 2283508). An outline of the steps: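 HepaRG cells, plated 48 h then switched to serum-free induction medium, exposed in duplicate for 48 h to 8-point half-log series from 100 uM in 0.5% DMSO. mRNA measured by qRT-PCR, normalized to ACTB/GAPDH/POLR2A; bidirectional fit versus DMSO.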

Read-out in assay [10]: Interleukin 6 (IL6), IL6 (gene 3569)
Put plainly: LTEA_HepaRG_IL6: Life Technologies and Expression Analysis (LTEA) Assay for Interleukin 6 (IL6) using HepaRG (AID 2283509). Summed up: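 Changes in IL6 mRNA, up or down relative to 0.5% DMSO controls, were derived from concentration-response curves in human HepaRG cells treated for 48 h at up to 100 uM, with ACTB, GAPDH and POLR2A as normalizers.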

Read-out in assay [11]: Interleukin 6 Receptor (IL6R), IL6R (gene 3570)
Description: LTEA_HepaRG_IL6R: Life Technologies and Expression Analysis (LTEA) Assay for Interleukin 6 Receptor (IL6R) using HepaRG (AID 2283510). Summed up:
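In this HepaRG screen, test chemicals act on cells for 48 h at up to 100 uM (eight half-log points, duplicate wells). IL6R expression is quantified by qRT-PCR after normalization to ACTB, GAPDH and POLR2A, with DMSO as baseline.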

Read-out in assay [12]: Potassium channel subfamily K member 1 (KCNK1), KCNK1 (gene 3775)
Put plainly: LTEA_HepaRG_KCNK1: Life Technologies and Expression Analysis (LTEA) Assay for Potassium channel subfamily K member 1 (KCNK1) using HepaRG (AID 2283511). An outline of the steps:
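Human HepaRG cultures receive test chemicals for 48 h in 0.5% DMSO, top concentration 100 uM with half-log dilutions. Induction or suppression of KCNK1 mRNA relative to DMSO is derived by bidirectional fitting of qRT-PCR data.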

Read-out in assay [13]: JUN Transcription Factor, JUN (gene 3725)
Description: LTEA_HepaRG_JUN: Life Technologies and Expression Analysis (LTEA) Assay for JUN Transcription Factor using HepaRG (AID 2283513). An outline of the steps: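 Gene-expression endpoint: JUN mRNA (qRT-PCR, normalized to three reference genes) in HepaRG cultures treated 48 h with chemicals, duplicate wells, 100 uM maximum with half-log dilutions; bidirectional fitting relative to 0.5% DMSO.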

Read-out in assay [14]: Lipase C (LIPC), LIPC (gene 3990)
Put plainly: LTEA_HepaRG_LIPC: Life Technologies and Expression Analysis (LTEA) Assay for Lipase C (LIPC) using HepaRG (AID 2283514). Summed up: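 In this multiplexed gene-expression screen, human HepaRG cultures received test chemicals for 48 h across eight concentrations with 100 uM highest, in duplicate. Values reflect LIPC mRNA induction or suppression versus DMSO vehicle, from normalized qRT-PCR.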

Read-out in assay [15]: Lipoprotein lipase (LPL), LPL (gene 4023)
Put plainly: LTEA_HepaRG_LPL: Life Technologies and Expression Analysis (LTEA) Assay for Lipoprotein lipase (LPL) using HepaRG (AID 2283515). An outline of the steps:
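Concentration-response testing used half-log steps from 100 uM in 0.5% DMSO on human HepaRG cells, 48 h, duplicate wells. Phenobarbital 1 mM served as induction control; LPL mRNA was normalized to ACTB, GAPDH, POLR2A.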

Read-out in assay [16]: MicroRNA 122 (MIR122), gene 406906
Put plainly: LTEA_HepaRG_MIR122: Life Technologies and Expression Analysis (LTEA) Assay for MicroRNA 122 (MIR122) using HepaRG (AID 2283516). Note: the transcript read is the microRNA miR-122. Summed up:
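Changes in transcript abundance, up or down relative to 0.5% DMSO vehicle, were scored after 48 h chemical treatment of HepaRG cells (maximum 100 uM). Quantification used TaqMan qRT-PCR normalized to housekeeping genes.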

Read-out in assay [17]: Keratin 19 (KRT19), KRT19 (gene 3880)
Description: LTEA_HepaRG_KRT19: Life Technologies and Expression Analysis (LTEA) Assay for Keratin 19 (KRT19) using HepaRG (AID 2283512). Summed up:
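Differentiated HepaRG cells in serum-free induction medium, exposed 48 h in duplicate to 8 half-log concentrations up to 100 uM in 0.5% DMSO. KRT19 mRNA by qRT-PCR, normalized to ACTB, GAPDH, POLR2A; bidirectional fit vs DMSO.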

Read-out in assay [18]: matrix metalloproteinase-10 (MMP10), MMP10 (gene 4319)
Put plainly: LTEA_HepaRG_MMP10: Life Technologies and Expression Analysis (LTEA) Assay for matrix metalloproteinase-10 (MMP10) using HepaRG (AID 2283517). Summed up: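 In differentiated HepaRG cultures kept in 0.5% DMSO, test chemicals act for 48 h over an eight-point range with a top dose of 100 uM. Expression is then quantified by TaqMan RT-PCR against ACTB, GAPDH and POLR2A.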

Chain of Hypoxia-inducible factor 1-alpha (Homo sapiens) (Q16665 whole entry, looked up): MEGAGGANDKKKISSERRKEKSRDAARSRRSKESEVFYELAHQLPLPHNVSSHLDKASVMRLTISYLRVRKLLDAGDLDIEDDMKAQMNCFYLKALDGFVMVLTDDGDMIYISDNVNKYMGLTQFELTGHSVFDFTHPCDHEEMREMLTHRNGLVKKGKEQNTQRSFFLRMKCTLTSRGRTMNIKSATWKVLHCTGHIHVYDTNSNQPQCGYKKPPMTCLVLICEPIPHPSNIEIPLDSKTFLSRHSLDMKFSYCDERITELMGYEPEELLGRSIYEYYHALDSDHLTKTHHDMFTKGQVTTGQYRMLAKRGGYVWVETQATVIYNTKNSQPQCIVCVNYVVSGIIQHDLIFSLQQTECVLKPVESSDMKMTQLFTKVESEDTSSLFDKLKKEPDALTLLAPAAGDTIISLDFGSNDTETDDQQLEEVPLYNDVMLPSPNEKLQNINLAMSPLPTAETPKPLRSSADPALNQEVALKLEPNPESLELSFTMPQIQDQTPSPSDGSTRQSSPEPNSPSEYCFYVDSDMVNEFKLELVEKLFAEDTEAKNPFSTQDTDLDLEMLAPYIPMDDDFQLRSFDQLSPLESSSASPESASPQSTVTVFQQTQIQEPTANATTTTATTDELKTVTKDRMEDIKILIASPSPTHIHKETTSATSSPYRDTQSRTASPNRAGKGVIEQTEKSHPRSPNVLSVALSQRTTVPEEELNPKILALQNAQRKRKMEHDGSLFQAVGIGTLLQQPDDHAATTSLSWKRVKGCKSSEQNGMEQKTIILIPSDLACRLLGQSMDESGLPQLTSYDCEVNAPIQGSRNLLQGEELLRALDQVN

Take `CCOc1ccc2[nH]cc(C(=O)NCc3ccccc3)c(=O)c2n1`: the molecule was classed as inactive in assay [1], in [2], in assay [3], in [4], in assay [5] and in assay [6]. The outcome (with HGF (gene 3082); in [8]; in assay [9]; in [10]; in assay [11]; in assay [12]) was inactive. The result in [13], in assay [14], in assay [15] and in [16] was inactive. Moreover, the AC50 in assay [7] was 15.8 µM (active).

For the molecule `Cn1cc[nH]c1=S`, the molecule was called inactive in [1], in assay [2], in assay [3], in assay [4], in [6] and in assay [7]. Moreover, the molecule was called inactive in assay [8], in assay [9], in assay [10], in [12], in assay [17] and in [13]. The outcome in assay [14], in assay [15] and in assay [16] was inactive.

In the case of `CCCCCCCCCCCCCCCCOS(=O)(=O)O`, the molecule was called inactive in assay [1], in assay [2], in assay [3], in [4], in assay [5] and in [6]. Also, the outcome (with HGF (gene 3082); in assay [8]; in assay [9]; in [10]; in [12]; in [13]) was inactive. In addition, the molecule was called inactive in assay [14], in assay [15], in assay [16] and in [18]. The AC50 in [7] is 44.2 µM (active).

Take `CCCCC(CC)C(=O)OCCOCCOCCOC(=O)C(CC)CCCC` (stereo not drawn): the result in assay [1], in [2], in [3], in assay [4], in assay [5] and in assay [6] was inactive. Further, the result (with HGF (gene 3082); in assay [7]; in assay [8]; in assay [9]; in assay [10]; in assay [11]) was inactive. In addition, the outcome in assay [12], in [13], in [14], in [15], in assay [16] and in assay [18] was inactive.

On to `OCC(CO)(CO)CO`, for which the outcome in assay [1], in [2], in [3], in assay [4], in assay [5] and in assay [6] was inactive. In addition, the result (with HGF (gene 3082); in assay [7]; in assay [8]; in assay [9]; in assay [10]; in assay [12]) was inactive. Further, the result in [17], in assay [13], in assay [14], in assay [15], in [16] and in assay [18] was inactive.

As to `COCc1nnc(-c2ccc[n+]([O-])c2)n1-c1c(Cl)c(Cl)cc2[nH]c(=O)c(=O)[nH]c12`, the molecule was called inactive in assay [1], in assay [2], in [3], in [4], in assay [5] and in assay [6]. Moreover, the molecule was classed as inactive (with HGF (gene 3082); in assay [7]; in [8]; in assay [9]; in assay [10]; in [11]). Also, the call in assay [12], in assay [13], in assay [14], in assay [15], in assay [16] and in assay [18] was inactive.
